Consider 67 molecules from PubChem BioAssay AID2147 (National Center for Advancing Translational Sciences (NCATS), 2009).

Values joined by “and” are separate entries in the source; they are usually repeats but may differ in a detail not shown here. Identical values can stand only once. The whole screen tested about 230,000 compounds, of which about 3,600 (1.6%) were called active. Roughly 15% stayed inconclusive and do not appear here. The sample holds actives, similar compounds and a random draw of the others, so the mix is not that of the screen. Calls come from the whole dose curve; as a rule, active = well fitted inhibition curve with a large enough effect (not every such curve was filed as active); inconclusive = small, poorly fitted or top-dose-only effect, or another doubt; inactive = no such curve, though single readings can be large or run the other way.
Note: nearly all actives have a fitted effect of over 50% in size.
Potency is the fitted concentration of half-maximal effect.
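Throughout, for activity change, negative = inhibition: 0% = wells with enzyme and -100% = buffer wells without enzyme.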

The experiment deals with Lysine-specific demethylase 4E (Homo sapiens) (UniProt B2RXH2). The experiment is described as follows: qHTS Assay for Inhibitors of Human Jumonji Domain Containing 2E (JMJD2E). The settings on record: JMJD2E catalytic domain, FDH-coupled NADH fluorescence (FDH is formaldehyde dehydrogenase); series mostly up to 57.1 µM; activity change, negative = inhibition: at the top concentration. In general terms: Quantitative high-throughput screening tests each substance at several concentrations.
Lysine-specific demethylase 4E (Homo sapiens), sequence (B2RXH2 1-337 limits assumed): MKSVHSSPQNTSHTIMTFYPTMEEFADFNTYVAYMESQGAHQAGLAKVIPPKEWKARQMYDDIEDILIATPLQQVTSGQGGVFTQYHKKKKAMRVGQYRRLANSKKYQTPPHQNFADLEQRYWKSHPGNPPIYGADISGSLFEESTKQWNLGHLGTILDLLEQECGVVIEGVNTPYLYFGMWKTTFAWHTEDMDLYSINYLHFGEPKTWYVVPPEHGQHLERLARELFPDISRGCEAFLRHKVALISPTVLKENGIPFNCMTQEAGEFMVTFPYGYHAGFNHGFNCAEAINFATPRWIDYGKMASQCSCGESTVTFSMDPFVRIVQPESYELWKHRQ
Regarding `COc1ccc(OC)c(-n2c(-c3ccn[nH]3)n[nH]c2=S)c1`, the “activity change, negative = inhibition” value is 3.77% (inactive).

For `Cc1ccccc1Nc1nnc(C)c(=O)[nH]1`, the “activity change, negative = inhibition” value is 2.79% (inactive). On the same count and under the same terms, the result for `Cc1ccc(/C=N/NC(=O)CSc2nc3ccccc3o2)cc1` reads 1.12% (inactive); that for `O=C(Nc1cn(-c2ccccc2)nc1-c1ccccc1)c1ccccc1`, 302% (inactive); that for `c1ccc(-n2cccc2)c(N2CCCCC2)c1`, 7.49% (inactive). The same measure, in the same setting: the same measure for `Cc1cc(N2CCN(c3ccccc3)CC2)nc(N2CCOCC2)n1`: 3.11% (inactive); for `CCOc1ccc(NC(=O)CCC(=O)N/N=C/c2ccc([N+](=O)[O-])s2)cc1`: -2.83% (inactive). With `CCOc1cccc(/C=N/NC(=S)NCCN2CCOCC2)c1O`, the Potency is 35.5 µM (active). As for `O=C(NCC(c1cccs1)N1CCOCC1)c1cc(-c2ccccn2)nc2ccccc12` (configuration not stated), the “activity change, negative = inhibition” value was -21.6% (inactive). As for `Cc1cc(C)c(NC(=O)CS(=O)CC(=O)Nc2cccnc2)c(C)c1` (configuration not stated), the “activity change, negative = inhibition” value is -1.38% (inactive).

Consider `COc1ccc(CCNC(=O)C(Sc2ccccn2)c2ccccc2)cc1OC` (configuration not stated), for which the “activity change, negative = inhibition” value was -33.4% (inactive).

For the molecule `Cc1c(C)c(C)c2[nH]c(=S)[nH]c2c1C`, the “activity change, negative = inhibition” value is 5.54% (inactive). `c1ccc(Nc2n[nH]nc2-c2ccccc2)cc1`: the “activity change, negative = inhibition” value was -1.65% (inactive). `Cc1noc(COc2ccccc2OCC(O)CNC(C)(C)C)n1` (configuration not stated): the “activity change, negative = inhibition” value was -6.31% (inactive). The same measure, in the same setting: the result for `CC(C)(C)C(=O)Nc1c(Br)c(C2CC2)nn1-c1ccccc1` reads 3.79% (inactive). The same measure, in the same setting: the same measure for `Cn1c(SCC(=O)Nc2ccc(Cl)cc2)nc(O)cc1=O`: 1.98% (inactive); for `O=c1ccnc(Nc2ccc(Cl)cc2)[nH]1`: 3.06% (inactive); for `CCC(=O)/C=C1\Sc2ccccc2N1CC`: -12.4% (inactive). Regarding `NC(=O)C1(C(N)=O)OC1c1ccc(Cl)cc1Cl` (configuration not stated), the “activity change, negative = inhibition” value is 0.802% (inactive). Turning to `O=C(COc1ccc([N+](=O)[O-])cc1Cl)Nn1cnnc1`, the “activity change, negative = inhibition” value was -3.14% (inactive).

Take `O=C(O)c1ccc(NC(=O)c2cn(-c3ccccc3)nc2-c2ccc(Cl)cc2)cc1`: the “activity change, negative = inhibition” value is -3.12% (inactive). Still for that read-out and setting: the result for `S=c1[nH]nc(COc2ccccc2)n1-c1ccccc1` reads -9.54% (inactive); that for `O=C(NNS(=O)(=O)c1ccccc1)c1cnn(-c2ccc(Cl)cc2)c1C(F)(F)F`, 8.91% (inactive); that for `COc1ccc(/C=C/C(=O)Nc2ccc(C)cc2)cc1S(=O)(=O)N1CCOCC1`, 1.97% (inactive). On the same count and under the same terms, the result for `COc1ccc(CN2C(=O)C(C)S/C2=N/N=C/c2ccco2)cc1` (configuration not stated) reads 8.02% (inactive); that for `CC(C)OCCCNC(=O)c1ccc(C2SCC(=O)N2Cc2ccco2)cc1` (configuration not stated), -12.8% (inactive).

As to `Cc1ccc(C(C[N+](=O)[O-])c2c(C)cc3ccccn23)cc1` (configuration not stated), the Potency is 25.1 µM (active).

As to `Oc1c(Br)cccc1/C=N/Nc1c(F)c(F)c(F)c(F)c1F`, the “activity change, negative = inhibition” value is 0.236% (inactive).

For the molecule `N#C/C(=C\c1ccc(O)c(O)c1)C(=O)NCc1ccccc1`, the Potency is 15.8 µM (active) and 20 µM (active). The same measure, in the same setting: the same measure for `CCc1c(C)[nH]c(=S)c(C#N)c1C`: 20 µM (active). Take `O=C(COC(=O)c1ccc[nH]c1=O)Nc1ccc2c(c1)OC(F)(F)O2`: the “activity change, negative = inhibition” value is -31.1% (inactive). Same read-out and setting: the same measure for `CC(C)C[C@@H](CC(=O)N[C@@H](CCC(=O)O)CC(=O)O)NC(=O)[C@@H]1CCCC[C@H]1NC(=O)C[C@@H](NC(=O)C[C@H](CO)NC(=O)[C@@H]1CCCC[C@H]1N)C(C)C`: 6.67% (inactive).

With `Nc1ccccc1SC(C[N+](=O)[O-])c1ccccc1` (configuration not stated), the Potency was 6.31 µM (active). With `Cc1nnc(N/N=C/c2cccs2)[nH]c1=O`, the “activity change, negative = inhibition” value is -7.79% (inactive). Turning to `O=c1c(O)c(Br)ccc2c(Br)c(O)c(O)c(O)c12`, the Potency is 7.08 µM (active). With `O=c1nc2s/c(=C\c3ccco3)c(=O)n2nc1Cc1ccccc1`, the Potency is 15.8 µM (active). For `O=C(NCc1ccco1)O[C@@H]1C(=O)c2cc(Br)ccc2O[C@H]1c1ccc2c(c1)OCO2`, the “activity change, negative = inhibition” value is 17.8% (inactive). In the case of `O=C(CCN1CCCCC1)N=Nc1c(O)[nH]c2ccccc12`, the “activity change, negative = inhibition” value was 4.17% (inactive). As for `CCOC(=O)/C(C#N)=C/c1ccc(N2CCCCC2)cc1`, the “activity change, negative = inhibition” value is -5.46% (inactive). Same read-out and setting: the same measure for `COCCNc1nc(-c2ccccc2)nc2c1oc1ccccc12`: -8.99% (inactive). The same measure, in the same setting: the result for `Cc1ccc(NC(=O)COc2ccc(-n3ccnc3)cc2)cc1Cl` reads 1.53% (inactive); that for `O=C1CCCC(O)=C1N=Nc1ccc(S(=O)(=O)N2CCOCC2)cc1`, -24.2% (inactive). As to `CCCN(C/C=C\I)[C@@H]1CCc2cccc(O)c2C1`, the Potency was 28.2 µM (active). For `O=c1c(-c2ccc(Cl)cc2)[n+]([O-])c2ccccc2n1OCc1nc2ccccc2[nH]1`, the “activity change, negative = inhibition” value was -4.14% (inactive). `O=C1C(c2ccccn2)=[N+]([O-])c2ccccc21`: the Potency was 12.6 µM (active).

Turning to `O=C(CSc1nc2ccccc2o1)N/N=C/c1ccccc1C(=O)O`, the “activity change, negative = inhibition” value is 4.12% (inactive). Same read-out and setting: the result for `CCNc1nc(NCC)nc(N/N=C/c2ccc(O)c(OC)c2)n1` reads -5.62% (inactive); that for `CCOC(=O)NC(=O)/C(C#N)=C\c1ccccc1`, 8.09% (inactive). Same read-out and setting: the same measure for `CCn1c(SCC(=O)N/N=C/c2ccncc2)nc2ccccc21`: 3.37% (inactive).

With `Cc1nccn1CC(=O)N/N=C/c1ccc(O)c(O)c1`, the Potency was 12.6 µM (active).

`CCOC(=O)c1ccc(N=C2SC(C(=O)NC)CC(=O)N2CCc2ccccc2)cc1` (configuration not stated): the “activity change, negative = inhibition” value is -2.87% (inactive). Consider `Oc1cc2c(cc1O)CN(C(=S)NCCc1ccc(Cl)cc1)CCC2`, for which the Potency was 28.2 µM (active). Consider `c1ccc(CSc2nnc(-c3ccco3)c(-c3ccco3)n2)cc1`, for which the Potency was 7.94 µM (active).

Take `CCc1cc(CNC(=O)CC2C(=O)NCCN2Cc2ccccc2C(F)(F)F)on1` (configuration not stated): the “activity change, negative = inhibition” value was -22.1% (inactive). On the same count and under the same terms, the result for `O=C(CCCN1C(=O)/C(=C/c2ccco2)SC1=S)Nc1ccccc1` reads -7.15% (inactive); that for `Cc1c(CCOC(=O)c2cc([N+](=O)[O-])ccc2Cl)sc[n+]1CCCCS(=O)(=O)[O-]`, 9.22% (inactive); that for `CCN(CC(=O)NCCc1ccccc1)S(=O)(=O)c1ccccc1`, -0.682% (inactive). Take `CC(OC(=O)c1ccc(NS(=O)(=O)c2ccc3[nH]c(=O)[nH]c3c2)cc1)C(=O)Nc1cccc(Cl)c1Cl` (configuration not stated): the “activity change, negative = inhibition” value is -4.34% (inactive). Still for that read-out and setting: the result for `Cc1cc(OCCCCOc2ccc(C#N)cc2)ccc1[N+](=O)[O-]` reads -10.5% (inactive); that for `Nc1nc(Sc2ncccc2[N+](=O)[O-])n[nH]1`, 2.63% (inactive). Still for that read-out and setting: the same measure for `Cc1ccc(OCc2n[nH]c(=S)n2-c2ccc(C)cc2)cc1`: -3.16% (inactive); for `COCCCNC(=S)N(Cc1ccccc1)Cc1ccc(F)cc1`: -4.9% (inactive).

With `CCOc1ccccc1N=C1NC(=O)CS1`, the “activity change, negative = inhibition” value was 2.61% (inactive).

On to `CC(=O)c1ccc2c(c1)OCCOCCOc1ccc(C(C)=O)cc1OCCOCCO2`, for which the “activity change, negative = inhibition” value was -0.13% (inactive).

With `COc1ccc(C(=O)C2CCCN(C(=O)c3cnsn3)C2)c(C)c1` (configuration not stated), the Potency entry was “inactive”. The same measure, in the same setting: the same measure for `Cn1c(SCC(=O)N/N=C/c2ccc(O)c(O)c2)nc2ccccc21`: 25.1 µM (active). Consider `O=C(NCc1nnc(SCC(=O)N2CCC(Cc3ccccc3)CC2)o1)c1ccco1`, for which the “activity change, negative = inhibition” value was 6.12% (inactive).
